From PubChem BioAssay (Tox21)
Records with an inconclusive call do not appear. Where a call stands in place of a potency, no number is given. Calls of active or inactive are those of the source. The call rests on the fitted dose curve; in most records, active means well fitted cell-killing curve with a large enough effect in the repeat runs; inconclusive means weak or mixed curves, or effect the other way; inactive means flat fitted curve, though single readings scatter.

Experiment: qHTS assay to identify small molecule antagonists of the estrogen receptor alpha (ER-alpha) signaling pathway using the BG1 cell line in the presence of 0.1 nM 17-beta-estradiol - cell viability counter screen (AID 1259241); further: nearly all actives have a fitted effect of over 40% in size
Conditions: VM7Luc4E2 (BG1) viability, CellTiter-Fluor protease, 22 h, 0.1 nM estradiol agonist added; series mostly up to 92.4 µM
Procedure, shortened: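 Estradiol-stimulated (0.1 nM) VM7Luc4E2 cells exposed to compounds 22 hr; viability measured by fluorescence of cleaved CellTiter-Fluor substrate after 30 min.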

Row | Compound | Potency
1 | C/C=C/C=C/COC(=O)C(C)C | inactive
2 | CCCCCCOC(=O)C(C)CC (stereo unspecified) | inactive
3 | C#Cc1ccc(-c2ccccc2F)cc1 | inactive
4 | COc1ccc(NC(=O)CC(C)=O)cc1 | inactive
5 | CCCCNS(=O)(=O)c1ccc(C)cc1 | inactive
6 | CC1=Nc2ccccc2C1(C)C | inactive
7 | O=C(c1ccc(O)c(O)c1)c1ccc(O)cc1O | inactive
8 | S=c1nccc[nH]1 | inactive
9 | CCC(=O)OC(=O)CC | inactive
10 | O=C1CCc2cc(OCCCCc3nnnn3C3CCCCC3)ccc2N1 | inactive
11 | FC(F)(F)c1cccc(Cl)c1 | inactive
